PubChem BioAssay (Tox21)
“And” between values parts separate entries of the source, which are not always exact repeats. Identical values can stand only once. Inconclusive results are not listed. A structure can be active in one record and inactive in another. The source made the active and inactive calls. Unless noted, the call rests on the fitted dose curve; in most records, active means well fitted curve in the direction sought with a large enough effect in the repeat runs; inconclusive means weak or mixed curves; inactive means no such curve, though single readings can be large; an effect the other way counts as inactive or inconclusive.

Legend:
[1] = qHTS assay for small molecules that induce genotoxicity in human embryonic kidney cells expressing luciferase-tagged ATAD5 (AID 651632); further: nearly all actives have a fitted effect of over 15% in size
Summary of the method: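 Genotoxicity read-out via ATAD5-luciferase: HEK293T cells, 16 hr compound incubation at 37C, Amplite detection.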

[2] = qHTS assay for small molecules that induce genotoxicity in human embryonic kidney cells expressing luciferase-tagged ATAD5 - cell viability (AID 651634; calls by dose curve; further: nearly all actives have a fitted effect of over 25% in size; further: potency means the concentration at half of the fitted maximal effect)
Summary of the method: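 Live-cell protease activity (CellTiter-Fluor, fluorescence) indicates viability. HEK293T cells with luciferase-tagged ATAD5; 15.5 hr compound treatment at 37C.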

[3] = qHTS assay for small molecule disruptors of the mitochondrial membrane potential - cell viability (AID 720634; calls by dose curve; further: nearly all actives have a fitted effect of over 20% in size; further: potency means the concentration at half of the fitted maximal effect)
Summary of the method: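 Human hepatoma HepG2 cells were treated for 1 hr with test chemicals, then given m-MPI dye and CellTiter-Glo. Cell viability reflects luminescence proportional to cellular ATP.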

[4] = qHTS assay to test for compound auto fluorescence at 590 nm (red) in HepG2 cells (AID 720674)
Summary of the method: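 Intrinsic compound fluorescence in the red window (Ex/Em 540/590 nm) is measured in attached HepG2 cells exposed for 1 hr, DMSO vehicle as baseline, benchmarked to Rose Bengal sodium.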

[5] = qHTS assay to test for compound auto fluorescence at 535 nm (green) in HepG2 cells (AID 720675)
[6] = qHTS assay to test for compound auto fluorescence at 460 nm (blue) in HEK293 cells (AID 720678)
Summary of the method: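 Blue read-out at excitation 405 nm and emission 460 nm follows overnight compound exposure of HEK293 cells at 37C in 5% CO2. Activity is given as auto fluorescence equivalency to triamterene.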

[7] = qHTS assay to test for compound auto fluorescence at 590 nm (red) in HEK293 cells (AID 720679)
Summary of the method: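 Red channel, Ex/Em 540/590nm; signal expressed as equivalency to Rose Bengal sodium. HEK293, 2,000 cells/well, 10% dialyzed FBS; 23 nL compound pinned after 4-5 hr attachment; overnight 37C/5% CO2 before reading.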

[8] = qHTS assay for small molecule agonists of the p53 signaling pathway - cell viability (AID 651633; calls by dose curve; further: nearly all actives have a fitted effect of over 30% in size; further: potency means the concentration at half of the fitted maximal effect)
Summary of the method: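 p53RE-bla cells, seeded at 4,000 per well and rested 5 h at 37 C/5% CO2, received compounds in DMSO for 16 h at 37 C. CellTiter-Glo was then added, and luminescence was read after 30 min at room temperature to gauge cytotoxicity.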

[9] = qHTS assay for small molecule disruptors of the mitochondrial membrane potential (AID 720635); further: potency means the concentration at half of the fitted maximal effect
Summary of the method: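 HepG2 cells (2,000/well) attached overnight at 37C, then took compound for 1 hr at 37C, 5% CO2. Mito-MPS dye was added for 30 min; fluorescence was read at 490/535 nm (monomers) and 540/590 nm (aggregates).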

Measured: Potency

CC(C)(C)OC(=O)c1ncn2c1[C@@H]1CCCN1C(=O)c1c(Br)cccc1-2
inactive: [1] | [2] | [3] | [4] | [5] | [6] | [7]

N#CCCC#N
inactive: [1] | [8] | [2] | [4] | [5] | [7]

CC(C)CP(=S)(S)CC(C)C
inactive: [1] | [2] | [3] | [4] | [6] | [7]

CC1CN1P(=O)(N1CC1C)N1CC1C (stereo not given)
inactive: [1] | [2] | [3] | [4] | [5] | [7]

CC(C)(C)C(=O)C(Oc1ccc(Cl)cc1)n1cncn1 (stereo not given)
inactive: [1] | [8] | [2] | [4] | [6] | [7]

CC(C)CC#N
inactive: [1] | [2] | [3] | [9] | [4] | [5] | [6] | [7]

COc1ncc(F)c2nc(S(=O)(=O)Nc3c(F)cccc3F)nn12
inactive: [1] | [2] | [4] | [5] | [6] | [7]

O=[N+]([O-])c1cccc2c([N+](=O)[O-])cccc12
inactive: [1] | [2] | [3] | [4] | [5] | [7]

O=[N+]([O-])c1cccc(O)c1
active: [9] 43.4 µM
inactive: [1] | [2] | [3] | [4] | [5] | [6] | [7]

CCN(CC)C(C)C(=O)c1ccccc1 (stereo not given)
inactive: [1] | [2] | [3] | [9] | [4] | [5] | [6] | [7]

N#CC(CCc1ccc(Cl)cc1)(Cn1cncn1)c1ccccc1 (stereo not given)
active: [8] 6.86 µM | [9] 48.6 µM
inactive: [1] | [3] | [4] | [6] | [7]

Cc1ncc(CNC(=O)N(CCCl)N=O)c(N)n1
inactive: [1] | [2] | [3] | [9] | [4] | [5] | [6] | [7]

C=CC1CC=CCC1 (stereo not given)
inactive: [1] | [8] | [2] | [4] | [6] | [7]

Nc1n[nH]c(N)n1
inactive: [8] | [2] | [3] | [4] | [5] | [6] | [7]

CC(Oc1ccc(Oc2ncc(C(F)(F)F)cc2Cl)cc1)C(=O)O (stereo not given)
inactive: [2] | [4] | [6] | [7]

c1coc(-c2nc3ccccc3[nH]2)c1
inactive: [2] | [4] | [5] | [6] | [7]

CCCCc1ccc(O)cc1
inactive: [8] | [2] | [3] | [4] | [5] | [6] | [7]
active: [9] 48.5 µM

CNC(=O)Oc1ccccc1C1OCCO1
inactive: [8] | [2] | [3] | [4] | [6] | [7]

CNCC(=O)c1ccc(O)c(O)c1
inactive: [2] | [9] | [4] | [5] | [6] | [7]

C[N+](=O)[O-]
inactive: [8] | [2] | [3] | [9] | [4] | [5] | [6] | [7]

C(CCOCC1CO1)COCC1CO1 (stereo not given)
inactive: [8] | [2] | [9] | [4] | [5] | [6] | [7]

COC(=O)C(C)Oc1ccc(Oc2ccc(Cl)cc2Cl)cc1 (stereo not given)
inactive: [8] | [2] | [3] | [4] | [5] | [6] | [7]

CN(C)CCc1ccc(O)cc1
inactive: [8] | [2] | [9] | [4] | [5] | [6] | [7]

O=[N+]([O-])c1cccc2cccnc12
inactive: [8] | [3] | [4] | [5] | [6] | [7]

CCC/C(=N\OCC)C1=C(O)CC(CC(C)SCC)CC1=O (stereo not given)
inactive: [8] | [2] | [3] | [9] | [4] | [5] | [7]

Oc1c(Cl)cccc1Cl
inactive: [8] | [2] | [3] | [9] | [4] | [5] | [7]

C[C@]12CC[C@H]3[C@@H](CC=C4C[C@@H](O)CC[C@@]43C)[C@@H]1CC[C@@H]2O
inactive: [8] | [2] | [4] | [6] | [7]

CN/C(=N\[N+](=O)[O-])NCC1CCOC1 (stereo not given)
inactive: [8] | [2] | [3] | [4] | [5] | [6] | [7]

C[N+](C)=CCl
inactive: [8] | [2] | [4] | [6] | [7]

O=C(O)C(Br)CBr (stereo not given)
inactive: [2] | [3] | [9] | [4] | [5] | [7]

CN1C(=S)CN=C(c2ccccc2)c2cc(Cl)ccc21
inactive: [8] | [2] | [4] | [5] | [6] | [7]

COC(=O)COc1ccc(Cl)cc1Cl
inactive: [8] | [2] | [3] | [4] | [5] | [6] | [7]

C1CCC(C2CCCCC2)CC1
inactive: [2] | [3] | [4] | [5] | [7]

CCCSP(=O)(OCC)Oc1ccc(Br)cc1Cl (stereo not given)
active: [9] 1.05 µM
inactive: [4] | [5] | [7]

CCOC(=O)/C=C(C)/C=C/C[C@@H](C)CCCC(C)C
inactive and 54.5 µM (active): [9]
inactive: [8] | [2] | [3] | [4] | [5] | [6] | [7]

Nc1c(Br)cc([N+](=O)[O-])cc1[N+](=O)[O-]
active: [2] 49.1 µM | [3] 61.8 µM | [9] 8.73 µM
inactive: [4] | [5] | [7]

c1cc[c]([Hg][c]2ccccc2)cc1
inactive: [2] | [3] | [4] | [5] | [6] | [7]
active: [9] 15.4 µM

CCS(=O)(=O)CCSP(=O)(OC)OC
inactive: [2] | [3] | [4] | [5] | [6] | [7]

O=C1OC(c2ccc(O)c(S(=O)(=O)O)c2)(c2ccc(O)c(S(=O)(=O)O)c2)c2c(Br)c(Br)c(Br)c(Br)c21
inactive: [8] | [2] | [3] | [4] | [5] | [6] | [7]

CCC#N
inactive: [8] | [2] | [4] | [5] | [7]

COC(=O)c1c(C(F)F)nc(C(F)(F)F)c(C2=NCCS2)c1CC(C)C
inactive: [8] | [2] | [4] | [5] | [6] | [7]

CCOc1nc(C(Cl)(Cl)Cl)ns1
inactive: [8] | [2] | [3] | [4] | [5] | [6] | [7]

CNC(=O)N(C)c1nc2ccccc2s1
inactive: [2] | [3] | [9] | [4] | [5] | [7]

CNC(=O)Oc1cccc(C(C)C)c1
inactive: [2] | [4] | [5] | [6] | [7]

O=C(Nc1ccccc1)N(Cc1ccc(Cl)cc1)C1CCCC1
inactive: [8] | [4] | [5] | [6] | [7]
active: [3] 61.1 µM | [9] 15.4 µM

CCC(C)(C)c1cc(-n2nc3ccccc3n2)c(O)c(C(C)(C)CC)c1
inactive: [8] | [2] | [9] | [4] | [5] | [6] | [7]

CNC(=O)Oc1c(C(C)(C)C)cc(C)cc1C(C)(C)C
inactive: [2] | [3] | [4] | [6] | [7]

CC1=C(C(=O)Nc2ccccc2)S(=O)(=O)CCO1
inactive: [8] | [3] | [4] | [6] | [7]
